# Measured values as given in PubChem BioAssay AID463195 (Sanford-Burnham Center for Chemical Genomics, 2010).
# In all, about 330,000 compounds went through this assay and about 4,600 (1.4%) were called active. This is one part of a sample in which actives are shown more often than they occur.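 Rule for the calls: active = inhibition of 40% or more at the single tested concentration; inactive = the rest.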
# Test: wild-type TIM10 yeast growth inhibition – luminescence, uHTS, counter-screen for tim10-1 yeast inhibitor project, primary screen (AID 463195);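 note: wild-type TIM10 isogenic control strain grown at permissive 25 °C; 0% = DMSO yeast wells and 100% = minimal medium wells without yeast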
# Conditions: S. cerevisiae TIM10 strain growth, BacTiter-Glo luminescence, 24 h; at 10 µM; active compounds read high
row,Structure (SMILES),inhibition
1,Cc1onc(C(=O)Nc2ccc3c(c2)OCO3)c1[N+](=O)[O-],-7.9% (inactive)
2,CO/N=C/c1cn(-c2ccc(Cl)cc2)nn1,5.41% (inactive)
3,CNC(=O)/C(C#N)=C/c1c(F)cccc1Cl,59.2% (active)
4,Cc1ccccc1OCC(=O)Nc1ccc(S(=O)(=O)N2CCOCC2)cc1,18.7% (inactive)
5,Cc1ccc(NC(=O)CSc2sc3c(O)cc(=O)[nH]c3c2C#N)cc1C,-6.33% (inactive)
6,Cc1cccc(NC(=O)c2ccc([N+](=O)[O-])o2)c1,60.3% (active)
7,COCCNC(=S)N(CCc1c(C)[nH]c2ccc(C)cc12)Cc1cccnc1,-1.03% (inactive)
8,O=C(Nc1ccccc1)c1ccc(NC(=O)c2cccs2)cc1,-10.3% (inactive)
9,CC1CCCC(C)N1C(=O)CN1CCN(c2nc(-c3ccc(F)cc3)cs2)CC1 (stereo not given),44.9% (active)
10,CCOC(=O)CCCNC(=O)COC(=O)c1cc(Br)c(Br)s1,10.3% (inactive)
11,O=C1c2ccccc2C(=O)c2c1cccc2N1CCN(C/C=C/c2ccccc2)CC1,38.5% (inactive)
12,C[C@@H]1CC[C@@]2(OC1)O[C@H]1C[C@H]3[C@@H]4CC=C5C[C@@H](O)[C@H](O)C[C@]5(C)C4CC[C@]3(C)[C@H]1[C@@H]2C (stereo not given in full),-10.1% (inactive)
13,O=C(Oc1ccc(F)cc1)N1CCOCC1,97.5% (active)
14,Cc1ccc(NC(=O)c2ccc(Oc3ncccn3)cc2)cc1,9.43% (inactive)
15,CCOC(=O)c1cnc2ccc(F)cc2c1Nc1ccc2c(c1)OCCO2,37.4% (inactive)
16,CSCCC(NS(=O)(=O)c1ccc(C)cc1)C(=O)N1CCCC1 (stereo not given),-9.58% (inactive)
17,Cc1cccc(NC(=S)NCCN(C2CCCCC2)C2CCCC2)c1,11.8% (inactive)
18,CC1=NN(c2ccc(Cl)c(C(=O)O)c2)C(=O)/C1=C/c1ccc(-c2ccccc2[N+](=O)[O-])o1,12.6% (inactive)
19,Cc1cccc(/C(N)=N/OC(=O)c2ccccc2Cl)c1,71.3% (active)
20,COC(=O)c1ccc(OC(=O)c2nn(C)cc2Cl)c(OC)c1,8.9% (inactive)
21,COc1cc(CC(=O)N2CCC(n3nccc3NC(=O)C3CC3)CC2)cc(OC)c1OC,-1.91% (inactive)
22,O=C(Nc1cc(S(=O)(=O)Nc2ccc(Cl)cc2)ccc1O)c1ccc(F)cc1F,-2.9% (inactive)
23,Cc1cc(CNC(=O)c2cccc([N+](=O)[O-])c2)c2ccccc2n1,8.64% (inactive)

row,Structure (SMILES),inhibition
1,Cn1c(=O)c2c(nc(NCCNC(=O)c3ccco3)n2Cc2ccccc2F)n(C)c1=O,-1.93% (inactive)
2,CS(=O)(=O)c1sc2nc(-c3ccccc3)cc(-c3ccccc3)c2c1N,46.7% (active)
3,COc1ccccc1C(=O)N/C(=C/c1ccco1)C(=O)Nc1ccc(C(=O)O)cc1,-3.06% (inactive)
4,N#Cc1ccccc1NC(=O)COc1c(Br)cc(Br)c2cccnc12,13.8% (inactive)
5,Cc1cccc(NC(=S)NC23CN4CN(CN(C4)C2)C3)c1,-11.6% (inactive)
6,CCO[C@@H]1OC(C(N)=O)=C[C@H](c2ccc(Br)cc2)[C@H]1CCCO,-4.73% (inactive)
7,CC1CN(C(=S)Nc2ccc(S(N)(=O)=O)cc2)CC(C)O1 (stereo not given),2.19% (inactive)
8,COc1ccc(CN2CCNC(=O)C2CC(=O)N(C)Cc2ccccn2)cc1OC (stereo not given),10.2% (inactive)
9,O=C(Nc1ccc2oc(-c3ccc4ccccc4c3)nc2c1)c1cccs1,0.529% (inactive)
10,CC(=O)NCc1ccc(S(=O)(=O)NC2CCN(Cc3ccccc3)CC2)cc1,0.58% (inactive)
11,CC1=C/C(=N\OS(=O)(=O)c2ccccc2)C=CC1=O,69.4% (active)
12,COc1ccccc1/C=C/C(=O)NC1CC2CCC1C2 (stereo not given),18.9% (inactive)
13,CCc1ccc(OCC(=O)NCC(c2ccc(Cl)cc2)N2CCCCC2)cc1 (stereo not given),42.7% (active)
14,O=C(CN1CCN(S(=O)(=O)c2ccc(F)cc2)CC1)NC1CC1,0.605% (inactive)
15,CC(=O)Nc1ccc(S(=O)(=O)Nc2ccc(N3CCCCC3)cc2)cc1,-2.15% (inactive)
16,CCn1c(=O)c([N+](=O)[O-])c(NCc2ccc3c(c2)OCO3)c2ccccc21,15.2% (inactive)
17,O=C(CCNC(=O)c1ccc(Br)cc1)Nc1cccc(S(=O)(=O)N2CCCCC2)c1,-7.56% (inactive)
18,CC[C@]12c3[nH]c4cc(CCC(=O)N(C)C)ccc4c3CCN1C(=O)[C@@H](CC(=O)NCc1ccco1)C[C@@H]2C(=O)N1CCN(C(=O)c2ccco2)CC1,12.2% (inactive)
19,COc1ccc(C(=O)Nc2ccccc2C(=O)N2CCN(c3ccccc3)CC2)cc1,14.5% (inactive)
20,O=C(Nc1cccc(F)c1)[C@@H]1CCCN1,-11.2% (inactive)
21,COc1ccc(C(=O)O/N=C(\N)Cc2ccc(Cl)cc2Cl)cc1OC,85.8% (active)
22,COCCCNC(=O)/C(C#N)=C/c1c(N2CCCCCC2)nc2ccccn2c1=O,-2.43% (inactive)
23,CN(C)C(=O)CCc1ccc2c3c([nH]c2c1)[C@]1(CCc2ccccc2)[C@@H](C(=O)N2CCCCC2)C[C@H](CC(=O)NCCC2=CCCCC2)C(=O)N1CC3,-1.38% (inactive)

row,Structure (SMILES),inhibition
1,COc1ccc(CS(=O)/C(Cl)=C(/Cl)C(=O)Nc2ccc(OC)nc2)cc1 (stereo not given),88.3% (active)
2,CC(=O)N1C(C)c2ccccc2C(C)(C)CC12CCCCC2 (stereo not given),41.9% (active)
3,O=[N+]([O-])c1ccc2nc(-c3ccccn3)[nH]c2c1,13.4% (inactive)
4,CC(NC(=S)Nc1ccccc1)C1COc2ccccc2O1 (stereo not given),47.6% (active)
5,CC(=O)c1ccc(OC(=O)N2CCOCC2)cc1,9.97% (inactive)
6,O=C(c1cc(COc2cccc(C(F)(F)F)c2)on1)N1CCSCC1,19.8% (inactive)
7,Cc1nnc(SC(C(=O)Nc2cc(Cl)cc(Cl)c2)c2ccccc2)[nH]c1=O (stereo not given),14.3% (inactive)
8,Cn1c(Cc2csc(N)n2)nnc1SC/C=C/c1ccccc1,7.09% (inactive)
9,O=C(CCc1nc(-c2ccccc2)no1)Nc1cccc(C(=O)NC2CC2)c1,-6.75% (inactive)
10,CC(C)(CCl)C(=O)Nc1ccc(Sc2ccc(F)cc2)cc1,42.1% (active)
11,Cn1c(Nc2ccccc2)cc(=O)n(C)c1=O,0.045% (inactive)
12,O=C(CN1CCN(S(=O)(=O)c2ccc3ccccc3c2)CC1)NC(=O)NC1CCCCC1,44.2% (active)
13,CC(=O)Cc1nsc(NC(=O)c2ccc(COc3ccc(C)cc3)o2)n1,20.8% (inactive)
14,CC(C)COc1ccc(C(=O)OCC(=O)NCCC2=CCCCC2)cc1,11.3% (inactive)
15,O=C(CSc1nc(O)c(Cc2ccccc2)c(=O)[nH]1)Nc1nc2c(s1)CCCC2,-0.307% (inactive)
16,Cc1noc(C)c1S(=O)(=O)Nc1cc(C(F)(F)F)ccc1N1CCOCC1,14.8% (inactive)
17,S=C(NCc1ccc(Cl)cc1)NC12CC3CC(CC(C3)C1)C2,61.1% (active)
18,CCCCNC(=O)C1CCC(=O)N1CCc1ccccc1 (stereo not given),-1.71% (inactive)
19,Cc1cccc(C(=O)NCC(=O)OCC(=O)N(C)CC(=O)Nc2ccccc2Cl)c1,-5.14% (inactive)
20,COc1cc2cc(CN(CCN3CCCC3)C(=O)Nc3ccccc3Cl)c(=O)[nH]c2cc1OC,1.82% (inactive)
21,O=C(OCCOCn1cc(Br)c(=O)[nH]c1=O)c1ccccc1,-12.6% (inactive)
22,O=S(=O)(Nc1cccc(Oc2ccc(Cl)cc2)n1)c1ccc(F)cc1,37.9% (inactive)
23,Oc1cccc2ccc(/C=C/c3ccc(Br)s3)nc12,15.2% (inactive)

row,Structure (SMILES),inhibition
1,CCN(Cc1ccccc1)S(=O)(=O)c1cc2c3c(c1)CCN3C(=O)CC2,-18.1% (inactive)
2,CCCCN(CCCC)CC(O)Cn1c2ccccc2c(=O)c2ccccc21 (stereo not given),-7.98% (inactive)
3,O=C(/C=C/Nc1ccccc1)c1cnc(-c2ccccc2)s1,3.58% (inactive)
4,c1ccc(-c2nccc(-c3ccc(-n4cnc5ccccc54)cc3)n2)nc1,46% (active)
5,Fc1ccc(-n2c(Cc3ccccc3)nnc2SCc2nc(-c3ccc(Cl)cc3)no2)cc1,41% (active)
6,CC1=NN(C(N)=S)C(=O)C1N=Nc1cc(Cl)ccc1Cl (stereo not given),28.1% (inactive)
7,Cc1ccc(-c2noc(C3CCCN(C(=O)c4cccc(Cl)c4)C3)n2)o1 (stereo not given),-12.1% (inactive)
8,COc1ccc(N2C(=O)CC(SC(C)C)C2=O)cc1 (stereo not given),5.36% (inactive)
9,COc1ccc2c(c1OC)C(=O)N(c1ccc(O)cc1)C2,-21.6% (inactive)
10,CC(CC(=O)Nc1ccccc1)n1ccnc1 (stereo not given),-0.308% (inactive)
11,COc1cccc(N(C(=O)c2ccn[nH]2)C2(C(=O)Nc3c(C)cccc3C)CCCCC2)c1,17.6% (inactive)
12,NC(=S)Nc1c(Cl)cccc1Cl,-2.06% (inactive)
13,CCN(CC)S(=O)(=O)N1CCC(C(=O)NC(C)CCc2ccccc2)CC1 (stereo not given),-3.42% (inactive)
14,O=C(Nc1cccnc1Cl)c1cc(-c2ccccc2O)on1,3.29% (inactive)
15,CSCCC(NS(=O)(=O)/C=C/c1ccccc1)C(=O)N1CCC(C)CC1 (stereo not given),43.1% (active)
16,O=[N+]([O-])c1ccc(N2CCN(c3ccc(F)cc3)CC2)cn1,9.61% (inactive)
17,CCCCc1cc2c(s1)CCCC/C2=N/O,22.6% (inactive)
18,COC(C[C@@H]1O[C@@H]1C(=O)[C@@H](C)OCc1ccccc1)OC,3.69% (inactive)
19,Cc1ccc(N2C(=O)CC(Sc3ncn[nH]3)C2=O)cc1 (stereo not given),26.4% (inactive)
20,CC(C)CNC(=S)Nc1ccc(F)cc1,8.49% (inactive)
21,CC(C)N(Cc1ccccc1)C(=S)Nc1ccc(OC(F)F)cc1,44% (active)
